Targets with the largest changes are over-represented here; the source holds about 21,000 in all.
Compound: Cc1cc(ccc1-c1ccccc1)C(=O)N1CCCN(CC1)C(=O)CCl [compound 10]
Assay: probe-labelled cysteine peptide fold change vs DMSO (competition) (log2 fold change); higher = less target engagement (more negative = stronger competition)
Conditions: THP-1, incubation time: 4 h
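Note: competitive profiling in live THP-1 cells: cysteine peptides tagged with an iodoacetamide desthiobiotin (IA-DTB) probe, intensity after compound treatment relative to DMSO-treated cells.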

Sequence of UniProt Q9BU76 (Q9BU76 whole entry, looked up): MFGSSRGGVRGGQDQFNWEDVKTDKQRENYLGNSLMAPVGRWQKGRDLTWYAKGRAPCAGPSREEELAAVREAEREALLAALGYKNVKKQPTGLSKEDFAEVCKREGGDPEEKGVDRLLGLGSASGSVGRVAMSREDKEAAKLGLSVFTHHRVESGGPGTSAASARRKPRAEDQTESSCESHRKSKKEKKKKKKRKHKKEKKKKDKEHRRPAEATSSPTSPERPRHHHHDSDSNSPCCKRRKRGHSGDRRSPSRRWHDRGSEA
Sequence of UniProt Q96PV6 (Q96PV6 whole entry, looked up): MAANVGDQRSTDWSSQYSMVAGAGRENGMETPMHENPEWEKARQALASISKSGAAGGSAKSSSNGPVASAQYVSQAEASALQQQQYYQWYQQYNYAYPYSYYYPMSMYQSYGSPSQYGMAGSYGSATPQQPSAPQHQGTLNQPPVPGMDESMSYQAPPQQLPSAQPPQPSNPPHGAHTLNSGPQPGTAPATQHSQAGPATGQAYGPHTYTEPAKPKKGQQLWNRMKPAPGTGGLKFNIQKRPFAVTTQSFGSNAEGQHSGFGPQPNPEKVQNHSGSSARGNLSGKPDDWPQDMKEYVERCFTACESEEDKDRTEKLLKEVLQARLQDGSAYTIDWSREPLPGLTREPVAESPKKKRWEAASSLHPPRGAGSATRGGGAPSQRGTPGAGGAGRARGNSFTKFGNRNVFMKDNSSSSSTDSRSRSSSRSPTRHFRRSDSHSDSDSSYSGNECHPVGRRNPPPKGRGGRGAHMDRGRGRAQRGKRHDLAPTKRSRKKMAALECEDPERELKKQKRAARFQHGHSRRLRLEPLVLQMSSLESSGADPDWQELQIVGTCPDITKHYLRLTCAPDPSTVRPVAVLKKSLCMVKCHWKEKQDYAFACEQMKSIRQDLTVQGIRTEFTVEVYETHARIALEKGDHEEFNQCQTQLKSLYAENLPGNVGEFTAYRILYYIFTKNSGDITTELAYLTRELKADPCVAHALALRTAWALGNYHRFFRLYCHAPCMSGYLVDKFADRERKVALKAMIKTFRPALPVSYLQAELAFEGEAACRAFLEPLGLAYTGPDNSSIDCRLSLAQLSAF
Sequence of UniProt Q9BTC8 (Q9BTC8 whole entry, looked up): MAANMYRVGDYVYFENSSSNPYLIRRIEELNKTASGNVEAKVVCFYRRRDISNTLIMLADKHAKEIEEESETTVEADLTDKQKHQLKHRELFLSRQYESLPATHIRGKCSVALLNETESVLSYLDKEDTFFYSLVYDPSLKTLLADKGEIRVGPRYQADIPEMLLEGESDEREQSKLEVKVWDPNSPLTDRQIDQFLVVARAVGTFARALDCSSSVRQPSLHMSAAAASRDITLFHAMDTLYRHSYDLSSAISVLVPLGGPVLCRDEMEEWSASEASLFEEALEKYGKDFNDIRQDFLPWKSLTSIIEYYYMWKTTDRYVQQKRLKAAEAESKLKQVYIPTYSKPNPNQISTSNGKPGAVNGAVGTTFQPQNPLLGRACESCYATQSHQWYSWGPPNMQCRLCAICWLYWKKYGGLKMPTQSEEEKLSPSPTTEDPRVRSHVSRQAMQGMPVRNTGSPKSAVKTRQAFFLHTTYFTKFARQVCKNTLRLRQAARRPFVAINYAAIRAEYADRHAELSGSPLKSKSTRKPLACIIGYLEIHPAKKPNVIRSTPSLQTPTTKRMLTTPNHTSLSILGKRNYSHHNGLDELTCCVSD
Sequence of UniProt P56192 (P56192 whole entry, looked up): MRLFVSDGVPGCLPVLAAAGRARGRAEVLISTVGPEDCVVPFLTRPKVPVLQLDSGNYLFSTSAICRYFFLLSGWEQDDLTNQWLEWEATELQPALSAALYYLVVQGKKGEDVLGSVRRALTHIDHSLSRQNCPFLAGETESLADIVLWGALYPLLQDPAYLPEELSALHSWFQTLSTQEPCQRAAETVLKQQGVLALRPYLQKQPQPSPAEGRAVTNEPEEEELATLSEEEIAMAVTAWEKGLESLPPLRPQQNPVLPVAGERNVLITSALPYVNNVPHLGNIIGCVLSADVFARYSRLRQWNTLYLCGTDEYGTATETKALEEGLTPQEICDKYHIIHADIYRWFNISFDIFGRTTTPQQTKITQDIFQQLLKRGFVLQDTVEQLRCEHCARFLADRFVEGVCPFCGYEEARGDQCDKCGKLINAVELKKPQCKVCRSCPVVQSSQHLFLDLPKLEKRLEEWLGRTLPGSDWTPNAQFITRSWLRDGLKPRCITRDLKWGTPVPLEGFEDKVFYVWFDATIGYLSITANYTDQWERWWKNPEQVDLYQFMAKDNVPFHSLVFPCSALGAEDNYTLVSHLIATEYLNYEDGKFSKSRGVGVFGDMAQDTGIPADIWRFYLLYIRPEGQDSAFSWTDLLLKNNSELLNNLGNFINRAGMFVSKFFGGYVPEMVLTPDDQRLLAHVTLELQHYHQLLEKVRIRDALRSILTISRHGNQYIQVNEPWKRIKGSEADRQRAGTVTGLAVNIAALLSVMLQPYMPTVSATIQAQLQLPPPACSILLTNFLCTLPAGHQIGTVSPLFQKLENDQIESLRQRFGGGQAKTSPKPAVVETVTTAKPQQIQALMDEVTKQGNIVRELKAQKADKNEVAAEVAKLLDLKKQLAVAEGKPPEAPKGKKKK
Sequence of UniProt P33991 (P33991 whole entry, looked up): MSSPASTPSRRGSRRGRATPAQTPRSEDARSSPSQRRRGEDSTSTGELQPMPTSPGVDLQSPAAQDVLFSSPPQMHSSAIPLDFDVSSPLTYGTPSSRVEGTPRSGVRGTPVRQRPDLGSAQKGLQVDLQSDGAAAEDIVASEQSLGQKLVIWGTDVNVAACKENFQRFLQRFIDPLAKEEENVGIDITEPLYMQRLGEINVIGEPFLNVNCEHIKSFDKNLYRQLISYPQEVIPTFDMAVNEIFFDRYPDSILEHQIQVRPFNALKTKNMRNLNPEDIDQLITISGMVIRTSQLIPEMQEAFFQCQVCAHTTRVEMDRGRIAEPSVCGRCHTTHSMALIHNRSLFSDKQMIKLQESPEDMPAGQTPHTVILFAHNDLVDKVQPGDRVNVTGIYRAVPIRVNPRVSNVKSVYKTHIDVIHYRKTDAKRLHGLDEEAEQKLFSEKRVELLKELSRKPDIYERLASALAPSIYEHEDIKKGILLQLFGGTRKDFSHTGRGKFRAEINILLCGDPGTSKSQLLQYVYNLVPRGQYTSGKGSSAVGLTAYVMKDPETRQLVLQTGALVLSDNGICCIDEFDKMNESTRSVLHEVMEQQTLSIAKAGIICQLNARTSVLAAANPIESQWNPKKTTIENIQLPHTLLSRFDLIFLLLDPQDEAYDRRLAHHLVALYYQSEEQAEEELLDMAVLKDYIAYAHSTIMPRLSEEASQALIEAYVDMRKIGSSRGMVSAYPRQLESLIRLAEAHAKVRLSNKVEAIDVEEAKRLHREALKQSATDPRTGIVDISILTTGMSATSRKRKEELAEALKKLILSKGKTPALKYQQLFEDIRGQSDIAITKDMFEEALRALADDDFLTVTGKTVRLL
Sequence of UniProt P16455 (P16455 whole entry, looked up): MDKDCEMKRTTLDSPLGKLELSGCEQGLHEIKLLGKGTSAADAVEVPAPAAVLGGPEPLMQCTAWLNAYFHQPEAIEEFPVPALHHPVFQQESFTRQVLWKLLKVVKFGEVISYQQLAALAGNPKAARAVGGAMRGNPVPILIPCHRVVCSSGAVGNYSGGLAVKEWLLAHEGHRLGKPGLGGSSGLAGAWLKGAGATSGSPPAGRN
Sequence of UniProt P49736 (P49736 whole entry, looked up): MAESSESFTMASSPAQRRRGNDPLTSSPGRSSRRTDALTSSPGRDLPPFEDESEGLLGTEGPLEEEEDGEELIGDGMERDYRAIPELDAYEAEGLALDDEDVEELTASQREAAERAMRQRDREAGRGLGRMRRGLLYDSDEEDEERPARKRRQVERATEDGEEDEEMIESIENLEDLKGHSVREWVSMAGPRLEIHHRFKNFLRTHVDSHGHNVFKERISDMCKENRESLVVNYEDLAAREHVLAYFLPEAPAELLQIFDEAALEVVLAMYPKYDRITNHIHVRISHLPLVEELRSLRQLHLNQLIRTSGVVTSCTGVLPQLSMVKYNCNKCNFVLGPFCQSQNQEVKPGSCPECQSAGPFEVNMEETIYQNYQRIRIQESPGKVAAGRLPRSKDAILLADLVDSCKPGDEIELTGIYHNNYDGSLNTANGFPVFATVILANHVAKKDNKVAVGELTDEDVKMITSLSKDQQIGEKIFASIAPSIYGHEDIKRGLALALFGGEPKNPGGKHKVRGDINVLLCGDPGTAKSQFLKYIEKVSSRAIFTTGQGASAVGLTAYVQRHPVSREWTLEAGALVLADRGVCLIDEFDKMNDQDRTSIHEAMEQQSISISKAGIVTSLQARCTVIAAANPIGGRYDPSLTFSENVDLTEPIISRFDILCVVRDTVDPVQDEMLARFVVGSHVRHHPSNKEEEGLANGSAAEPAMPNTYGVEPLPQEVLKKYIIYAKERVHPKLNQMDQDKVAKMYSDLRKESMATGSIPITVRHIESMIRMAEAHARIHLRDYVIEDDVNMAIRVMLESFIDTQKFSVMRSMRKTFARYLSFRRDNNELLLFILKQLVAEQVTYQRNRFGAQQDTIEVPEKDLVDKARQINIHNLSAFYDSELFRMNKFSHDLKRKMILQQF
Sequence of UniProt Q9UBB5 (Q9UBB5 whole entry, looked up): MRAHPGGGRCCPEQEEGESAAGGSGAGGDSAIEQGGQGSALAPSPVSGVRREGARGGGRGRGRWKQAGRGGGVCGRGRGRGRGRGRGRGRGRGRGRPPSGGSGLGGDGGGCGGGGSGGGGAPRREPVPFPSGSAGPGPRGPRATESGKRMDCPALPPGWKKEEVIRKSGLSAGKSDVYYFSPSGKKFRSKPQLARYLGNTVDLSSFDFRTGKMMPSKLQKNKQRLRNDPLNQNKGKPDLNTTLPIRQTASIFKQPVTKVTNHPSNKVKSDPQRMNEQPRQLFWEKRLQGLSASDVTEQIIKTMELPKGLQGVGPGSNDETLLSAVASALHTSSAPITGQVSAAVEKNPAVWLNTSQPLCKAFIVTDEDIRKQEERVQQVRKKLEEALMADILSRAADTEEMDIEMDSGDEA

Row | Target | probe-labelled cysteine peptide fold change (10 µM) | probe-labelled cysteine peptide fold change (50 µM)
1 | MRPL44_Q9H9J2_96_TAFVNSCYIK (UniProt Q9H9J2) | -0.0364 | -0.21
2 | MARS_P56192_389_CEHCAR (UniProt P56192) | -0.00939 | -0.304
3 | MCM2_P49736_584_GVCLIDEFDK (UniProt P49736) | 0.0289 | 0.142
4 | M6PR_P20645_145_AVVMISCNR (UniProt P20645) | -0.268 | -0.155
5 | MAPK8_P45983_163_SDCTLK (UniProt P45983) | -0.283 | -1.24
6 | MMTAG2_Q9BU76_103_EDFAEVCKR (UniProt Q9BU76) | -0.168 | -0.321
7 | MTMR14_Q8NCE2_131_FVCPVILFK (UniProt Q8NCE2) | -0.00849 | -0.0865
8 | MAP4K1_Q92918_335_SSSLGIPDADCCR (UniProt Q92918) | -0.294 | -1.09
9 | MAP2K2_P36507_384_SEVEEVDFAGWLCK (UniProt P36507) | 0.0856 | 0.0969
10 | LRPPRC_P42704_380_EDGPSVFGSFFLQHCVTMNTPVEK (UniProt P42704) | 0.0471 | 0.322
11 | MRPL53_Q96EL3_21_VQFCPFEK (UniProt Q96EL3) | 0.0106 | -0.103
12 | MCM4_P33991_328_IAEPSVCGR (UniProt P33991) | 0.0169 | -0.0125
13 | MAZ_P56270_424_VHSQGPHHVCELCNK (UniProt P56270) | 0.033 | -0.236
14 | MRPL35_Q9NZE8_150_EFVFCNK (UniProt Q9NZE8) | -0.362 | -0.257
15 | MMP14_P50281_574_RLLYCQR (UniProt P50281) | -0.276 | -0.518
16 | MIS18A_Q9NYP9_85_AQLEEEAAAAEERPLVFLCSGCR (UniProt Q9NYP9) | 0.00435 | -0.0262
17 | MAK16_Q9BXY0_17_QFCSFK (UniProt Q9BXY0) | -0.115 | -0.166
18 | MTHFD1_P11586_236_GEWIKPGAIVIDCGINYVPDDKKPNGR (UniProt P11586) | -0.116 | -1.23
19 | MCMBP_Q9BTE3_249_VYEDWDCFK (UniProt Q9BTE3) | -0.042 | -0.0294
20 | LPIN3_Q9BQK8_443_SLRDPNPEHEPEPTLDTVDTIALSLCGGLADSR (UniProt Q9BQK8) | -0.112 | 0.0613

Row | Target | probe-labelled cysteine peptide fold change (10 µM) | probe-labelled cysteine peptide fold change (50 µM)
21 | MADD_Q8WXG6_1489_LINMTYCPK (UniProt Q8WXG6) | -0.139 | -1.56
22 | MBD2_Q9UBB5_111_GRPPSGGSGLGGDGGGCGGGGSGGGGAPR (UniProt Q9UBB5) | -0.142 | -1.1
23 | MORC3_Q14149_15_LSALCPK (UniProt Q14149) | -0.27 | -1.37
24 | MGMT_P16455_145_GNPVPILIPCHR (UniProt P16455) | -1.04 | -1.29
25 | LIMD1_Q9UGP4_401_LSPTSLVHPVMSTLPELSCK (UniProt Q9UGP4) | -0.0884 | -0.436
26 | MKI67_P46013_643_SQHDILQMICSK (UniProt P46013) | -0.612 | -2.28
27 | METAP2_P50579_263_IIDCAFTVTFNPK (UniProt P50579) | 0.171 | 0.0277
28 | MCM6_Q14566_158_THPVHPELVSGTFLCLDCQTVIRDVEQQFK (UniProt Q14566) | 0.0358 | -0.522
29 | MCU_Q8NE86_191_TLVQQLYTTLCIEQHQLNK (UniProt Q8NE86) | 0.0411 | -0.0406
30 | LIMS1_P48059_240+252_GLAYCETHYNQLFGDVCFHCNR (UniProt P48059) | 0.0277 | 0.118
31 | LRP1_Q07954_3021_GGDPHSCK (UniProt Q07954) | -0.193 | -0.308
32 | MORC3_Q14149_671_NDAVILPSCVEAEAK (UniProt Q14149) | -0.296 | -0.0456
33 | MYBL2_P10244_147_SCWTEEEDRIICEAHK (UniProt P10244) | 0.166 | -0.335
34 | MYCBP2_O75592_505_CLHACGISLFDLEK (UniProt O75592) | 0.122 | 0.236
35 | LENG8_Q96PV6_584_SLCMVK (UniProt Q96PV6) | -0.193 | -1.09
36 | MYCBP2_O75592_3392_MPCLYLQTLAR (UniProt O75592) | -0.0844 | -0.345
37 | LSM2_Q9Y333_26_DVVVELKNDLSICGTLHSVDQYLNIK (UniProt Q9Y333) | 0.0504 | -0.543
38 | MTA3_Q9BTC8_109_CSVALLNETESVLSYLDK (UniProt Q9BTC8) | 0.791 | 0.971
39 | LTA4H_P09960_8_PEIVDTCSLASPASVCR (UniProt P09960) | -0.129 | -0.324
